Screens deposited in PubChem by National Center for Advancing Translational Sciences (NCATS).
Pf Dd2 growth – Plasmodium falciparum Dd2 growth inhibition; AID 1347417; Potency, µM (series often up to 28.9 µM), for inactives: top-dose activity, negative = inhibition, usual class: inhibitors; P. falciparum Dd2 growth, SYBR Green, 72 h; 4.3% of 120,000 active; active means well fitted inhibition curve with a large enough effect;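 further: plate controls were DMSO vehicle for no effect and reference drug for full effect; nearly all actives have a fitted effect of over 65% in size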
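Readout: SYBR Green fluorescence, 485 nm excitation, 535 nm emission, after ~16 h lysis at 37C. Before that, Dd2-infected red cells (2.5% hematocrit) grew 72 h with compound, 29 uM top final concentration.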
An asterisk follows results filed as active; i = inactive; [ ] = another dose, or the depositor's remark. The entries come from a sample that favours hits as a whole. Potency means the concentration at half of the fitted maximal effect.

SMILES | Pf Dd2 growth
COc1ccc(CN2Cc3[nH]cnc3C[C@H]2c2nc(-c3ccc(C(F)(F)F)cc3)no2)cc1 | -9%
O=C(NC[C@H]1O[C@@H](CO)[C@@H](O)[C@H]1N1CCOCC1)c1ccc(F)c(Cl)c1 | -15%[44.1 µM]
C[S+](=O)([O-])c1ccc(-c2nc(C(=O)N3CCN(c4ncccn4)CC3)n3ccccc23)cc1 | 7.1µM*
COc1cc(C(=O)N2CCCN(c3cc(-c4ccc(C)c(C)c4)[nH]n3)CC2)cc(OC)c1OC | -7%
COCCC(=O)N1CCCCCCNC(=O)[C@@H]2C[C@@H](c3nc(-c4cccnc4)no3)C[C@@H]21 | i
Cc1noc(C)c1C(=O)N1Cc2ccccc2CC2(CCN(CC3CCNCC3)C2)C1 (configuration not stated) | 3%
COc1ccc(CNC(=O)C(=O)NCC(c2ccco2)S(=O)(=O)c2ccc(C)cc2)cc1 (configuration not stated) | i
Cc1cccc(NC(=O)N2CCC(CN3CCC(C)CC3)CC2)c1C | -11%
Cc1ccccc1C(=O)Nc1ccc2nc(Nc3cccc(C(F)(F)F)c3)cc(C)c2c1 | -9%
COCC(=O)N(C1CCOCC1)C1CCN(C(=O)c2cccnc2C)CC1 | -5%
CC(C)(C)n1nnnc1C1CC2(CCOCC2)C(=O)N1Cc1cccs1 (configuration not stated) | 11%
COc1ccc2sc(N(Cc3cccnc3)C(=O)COc3ccccc3)nc2c1 | i
COc1cc(F)ccc1-c1cc2c(ccn2C)c(C(=O)NCCc2cnc[nH]2)n1 | -15%[44.1 µM]
O=C1C(N2CCN(S(=O)(=O)c3ccc(Cl)cc3)CC2)CCN1CCc1ccccc1 (configuration not stated) | i
O=C(c1ccco1)N1CCC(c2n[nH]c(=O)n2Cc2ccc(F)cc2)CC1 | -19%
COC[C@H]1CCCN1Cc1nc(C2(O)CCN(CC(C)C)CC2)cs1 | i
COc1cccc(C(=O)NCC2CCCN(Cc3cnn(C)c3C)C2)c1OC (configuration not stated) | -4%
Fc1ccc(Nc2nc(-c3ccc(F)cc3)c3c(n2)-c2ccccc2OC3)cc1 | 3%
COC[C@@H]1CN(C(=O)c2ccc(OC)c(F)c2)C[C@H]1C(N)=O | 17%
Cc1c(CC(=O)N2CCC(C#N)CC2)c2c(n1Cc1ccccc1)CCCC2=O | -22%
CCc1nc2c(c(-c3ccc(Cl)cc3)n1)CCN(C(=O)c1ccc(OC)cc1)CC2 | i
Cc1ccc(-n2nc(C)c([C@@H]3C=C[C@@H](NS(=O)(=O)c4cccs4)C3)c2C)cc1Cl | 11µM*
CCOC(=O)N1CCc2c(sc(NCc3cccc(F)c3)c2C(=O)Nc2ccc(OC)cc2)C1 | 7.9µM*
COc1cc2nc(NCc3ccccc3)n3nc(-c4ccccc4)nc3c2cc1OC | 0.32µM*
Cc1noc(C)c1CO[C@@H]1COCC[C@H]1NC1CSCCSC1 | -12%
SMILES | Pf Dd2 growth
COCC(=O)N[C@@H]1C=C[C@@H](c2c(C)nn(-c3ccc(C(C)(C)C)cc3)c2C)C1 | -14%[44.1 µM]
CCOc1ccc(-c2cc3nc(C4CCN(C(=O)OC(C)(C)C)CC4)c(C(=O)Nc4ccc(C)c(F)c4)cn3n2)cc1 | 7.1µM*
CCCn1cc(S(=O)(=O)c2ccc(CC)cc2)c(=O)c2cc(F)c(N3CCN(C)CC3)cc21 | 7.1µM*
CC(C)(CN1CCOCC1)CN1CCCN(Cc2cccnc2)CC1 | 1%
COc1ccc(Cn2c(C3CCN(C(=O)c4ccc(F)cc4Cl)CC3)n[nH]c2=O)cc1 | i
COc1ccccc1N1CCN(C(=O)CSc2n[nH]c(-c3ccccc3)n2)CC1 | -2%
CCOc1ccc(-c2ccnc(N3CCC(NC(C)=O)CC3)n2)cc1C(=O)O | 3%
CCOc1cc(C(=O)N2CCc3c([nH]c4ccccc34)C2c2ccccc2)cc(OCC)c1OCC (configuration not stated) | 2µM*
CCn1cc(C(=O)N2CCN(c3ccc(F)cc3)CC2)c(=O)c2cc(S(=O)(=O)N(C)C3CCCCC3)ccc21 | -8%
O=C(NC1CCCCC1)N1CCCCCC1c1nc(-c2ccncc2)no1 (configuration not stated) | -47%
COCCN1CC(CO)C2(CCN(Cc3ccc(F)c(F)c3)CC2)C1 (configuration not stated) | -20%
COc1ccccc1NC(=O)CN1CCN(CC(=O)Nc2ccc(F)c(F)c2)CC1 | -22%
COc1ccc(OC)c(C2NC(=O)NC(C)=C2C(=O)Nc2cc(C)cc(C)c2)c1 (configuration not stated) | 8%
COCCCNC(=O)N1CCc2nn(C)c(=O)n2CC1 | 3%
CCN1CC(C(=O)NCc2noc(Cc3ccccc3)n2)CCC1=O (configuration not stated) | -16%
Cc1cn2nc(C(=O)NCCCc3ccccc3)cc2c(=O)[nH]1 | 7.9µM*
NC1CCCN(Cc2ccccc2F)C1 (configuration not stated) | -20%
COCc1nc(C2CCN(C(=O)C3CC3)C2)no1 (configuration not stated) | -3%
COc1ccc(CN[C@@H]2CO[C@H](CNC(=O)c3ccccc3)[C@H]2O)cc1 | -11%[44.1 µM]
CN1CC(=O)N(C2CCCNCC2)Cc2c(NCCc3ccccc3F)ncnc21 (configuration not stated) | -9%
COCCNC(=O)Cc1ccc(N(Cc2ccc(C)cc2)C(=O)c2ccco2)cc1 | 5.6µM*
COCCOC1CCN(C(=O)NCc2ccc(C)cc2)CC1 | -2%
O=C1c2c(nc(COc3cccnc3)n2Cc2ccccc2)NCCN1CCOc1ccccc1 | -13%
